For 47 molecules, inhibition (viability loss, TRAIL sensitization) results are on record in PubChem BioAssay AID624354 (Sanford-Burnham Center for Chemical Genomics, 2012).

Structures are written as SMILES. Where “and” joins values, the source holds several entries; their conditions need not be identical. Equal entries are not always repeated. Among all 360,000 compounds or so, about 3,800 (1.1%) were called active.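 The calls were made as follows: active = compounds causing at least 50% loss of cell viability in the single-dose screen, relative to plate controls; inactive = the rest.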 Only a selection was taken, and actives are over-represented in it overall. A structure can be active in one record and inactive in another.

The nature of this assay: TRAIL-exposed caspase-8 expressing cell killing – NB7+C8 cells, ATPlite luminescence, TRAIL sensitizer project, primary screen (AID 624354). The conditions noted are these: at 10 µM, stronger effect = higher value.
In the case of `COc1ccc(C2=Nc3ccccc3NC(=O)C2N(C(=O)c2cc3ccccc3[nH]2)c2ccccc2)cc1` (configuration not stated), the inhibition (viability loss, TRAIL sensitization) was -7.09% (inactive). On to `O=C1C2C3C=CC(C4CC34)C2C(=O)N1c1nccs1` (configuration not stated), for which the inhibition (viability loss, TRAIL sensitization) was -2% (inactive). Regarding `COc1cccc(NC(=O)COC(=O)c2ccc3ccccc3n2)c1`, the inhibition (viability loss, TRAIL sensitization) was -11.3% (inactive). Consider `COc1cc(NC(=O)c2ccc(-c3csc(C)n3)cc2)c(OC)cc1Cl`, for which the inhibition (viability loss, TRAIL sensitization) was 25.1% (inactive). For `Cc1ccc2sc(NNC(=O)c3ccc4c(c3)OCCO4)nc2c1C`, the inhibition (viability loss, TRAIL sensitization) is -37.1% (inactive). For `Cc1ccc(-c2cc(C(=O)N/N=C/C=C/c3ccco3)c3ccccc3n2)cc1C` the value was 61.5% (active). As for `COc1cccc(-c2ccc(SCC(=O)N3CCN(c4ccccc4)CC3)nn2)c1`, the inhibition (viability loss, TRAIL sensitization) is 6.26% (inactive).

Consider `COc1ccc(C(C)(O)c2nc(-c3cc(F)cc(F)c3)cs2)cc1` (configuration not stated), for which the inhibition (viability loss, TRAIL sensitization) was 21% (inactive). As for `CCOCCCN(C(=O)Cn1nnc(-c2ccc(OC)c(OC)c2)n1)C(CC)C(=O)NC1CCCC1` (configuration not stated), the inhibition (viability loss, TRAIL sensitization) was -5.95% (inactive).

On to `COC(=O)CCSc1nccn1Cc1ccccc1`, for which the inhibition (viability loss, TRAIL sensitization) is -2.49% (inactive). As for `N#CCCC(C#N)(c1cccnc1)N1CCOCC1` (configuration not stated), the inhibition (viability loss, TRAIL sensitization) is -12.1% (inactive). Next, `COc1ccc(S(=O)(=O)N2CCOCC2)cc1NC(=O)CC1CC2CCC1C2` (configuration not stated): -19.8% (inactive); `COC(=O)Cc1ccc(OC2(C)CCN(Cc3ccc4c(c3)OCCO4)C2)cc1` (configuration not stated): -7.8% (inactive); `O=CNc1cc(-c2ccc(C(=O)N3CCOCC3)cc2)cn2c(-c3ccc(F)cc3)cnc12`: 19.1% (inactive).

As for `COc1cccc(-c2sc3ccc(OC)cc3c2-c2ccc(OCCN3CCCCC3)cc2)c1`, the inhibition (viability loss, TRAIL sensitization) is 12.9% (inactive). On to `CC1(C(=O)O)CCC(C(=O)Nc2ccc(Cl)c(Cl)c2)C1(C)C` (configuration not stated), for which the inhibition (viability loss, TRAIL sensitization) was -2.64% (inactive). With `COc1cc(NC(=O)c2ccccc2)c(OC)cc1NC(=O)Cc1ccccc1`, the inhibition (viability loss, TRAIL sensitization) is -3.72% (inactive). On to `NC(c1csc(NC(=O)Nc2cccc(C(F)(F)F)c2)n1)C1CCCCC1` (configuration not stated), for which the inhibition (viability loss, TRAIL sensitization) is 88.8% (active). In the case of `OC(CNCc1ccc(Cl)c(Cl)c1)c1ccccc1` (configuration not stated), the inhibition (viability loss, TRAIL sensitization) is 1.28% (inactive).

In the case of `Cc1ccc(NC(=O)CCC(=O)N2CCC(c3ccccc3)=N2)cc1S(=O)(=O)N1CCCCC1`, the inhibition (viability loss, TRAIL sensitization) is 18.8% (inactive).

Regarding `Cc1cccc(/C(N)=N/OC(=O)c2ccccc2Cl)c1`, the inhibition (viability loss, TRAIL sensitization) is 60.5% (active). Take `Clc1ccc(Nc2ccc3ccccc3n2)cc1`: the inhibition (viability loss, TRAIL sensitization) was 22.5% (inactive). Take `CSc1ncccc1C(=O)Nc1nc2ccc(F)cc2s1`: the inhibition (viability loss, TRAIL sensitization) is 10.7% (inactive). In the case of `CCN(CC(=O)Nc1ccc(C)c(S(=O)(=O)N(C)C)c1)Cc1ccccc1`, the inhibition (viability loss, TRAIL sensitization) was 9.33% (inactive).

`O=C(CCNC(=O)c1ccc(Br)cc1)Nc1cccc(S(=O)(=O)N2CCCCC2)c1`: the inhibition (viability loss, TRAIL sensitization) was 5.98% (inactive).

In the case of `CCN(CC(=O)NC1CCS(=O)(=O)C1)c1nc(-c2cccnc2)nc2ccccc12` (configuration not stated), the inhibition (viability loss, TRAIL sensitization) was 11.4% (inactive). Consider `COC(=O)c1ccc(NCc2cc(O)ccc2O)cc1`, for which the inhibition (viability loss, TRAIL sensitization) is 55.3% (active). With `CC1CCN(C(=O)c2cccc(S(=O)(=O)N3CCCc4ccccc43)c2)CC1`, the inhibition (viability loss, TRAIL sensitization) is 9.56% (inactive). Take `COc1cc(NC(=O)c2cncc(-c3ccc(C#N)cc3)c2)cc(C(=O)Nc2cccc(C(F)(F)F)c2)c1`: the inhibition (viability loss, TRAIL sensitization) is 33.4% (inactive) and 56.8% (active). For the molecule `CC(CC(=O)N1CCN(c2ccccc2)CC1)S(=O)(=O)c1ccc2c(c1)NC(=O)CS2` (configuration not stated), the inhibition (viability loss, TRAIL sensitization) was 23.3% (inactive).

Consider `CCOc1ccc(NC(=O)C2CCCN(C(=O)Nc3ccccc3)C2)cc1` (configuration not stated), for which the inhibition (viability loss, TRAIL sensitization) is -15.9% (inactive). For `COc1ccc(OC)c(NC(=O)c2ccc3c(c2)C(=O)N(c2ccc(OC(C)=O)cc2)C3=O)c1` the value was -0.949% (inactive); for `COc1ccc(CN2C(=O)CN=C2Nc2ccc(C)cc2C)cc1`, -15.6% (inactive). Next, `CCC(=O)N(Cc1cc2ccccc2[nH]c1=O)c1ccc(OC)cc1`: -1.03% (inactive).

In the case of `CCCCN1Cc2c(nc3cc(-c4ccccc4)[nH]n3c2=O)C1=O`, the inhibition (viability loss, TRAIL sensitization) was -2.49% (inactive).

Take `Cc1cc(C(=O)NCCc2ccc(Cl)cc2)c(C)o1`: the inhibition (viability loss, TRAIL sensitization) is -14.9% (inactive).

For `Cc1cc(C)n(C(=O)CCNC(=O)c2ccccc2Cl)n1`, the inhibition (viability loss, TRAIL sensitization) was 4.1% (inactive). Take `O=C(NC1=CC(=O)c2ccccc2C1=O)c1ccccc1`: the inhibition (viability loss, TRAIL sensitization) is 94.6% (active). As to `Cc1nc2ccccc2c(C)c1C(=O)c1ccc(F)cc1`, the inhibition (viability loss, TRAIL sensitization) was 2.13% (inactive). In the case of `NC(N)=N/N=C/c1ccc(OCc2ccc(Cl)cc2Cl)cc1`, the inhibition (viability loss, TRAIL sensitization) was 50.1% (active).

On to `COc1cccc(-c2nc3cc(C)ccc3o2)c1`, for which the inhibition (viability loss, TRAIL sensitization) was 52.6% (active). Take `Cc1c(CNCCc2ccccc2)c(C(=O)O)c(C)n1-c1ccccc1`: the inhibition (viability loss, TRAIL sensitization) was -25.6% (inactive). For `Cc1c(C(=O)NCCN(C)C)oc2ccc(S(=O)(=O)N3CCCC3)cc12`, the inhibition (viability loss, TRAIL sensitization) was -7.61% (inactive). Consider `Cc1cccc(-n2ncc(Cl)c(Cl)c2=O)c1`, for which the inhibition (viability loss, TRAIL sensitization) was 95.2% (active). For `CC(=O)Nc1c(-c2ccc(C)cc2)nc2ccc(Cl)cn12`, the inhibition (viability loss, TRAIL sensitization) is -3.92% (inactive). For the molecule `O=C(NC(Cc1ccc(O)cc1)C(=O)O)/C(=C/c1ccccc1)NC(=O)c1ccccc1` (configuration not stated), the inhibition (viability loss, TRAIL sensitization) is -22.8% (inactive). On to `COc1ccccc1NC1=NC(c2ccc(Cl)cc2)N=C(N)N1` (configuration not stated), for which the inhibition (viability loss, TRAIL sensitization) is -3.71% (inactive).
